Values joined by “and” are separate entries in the source; they are usually repeats but may differ in a detail not shown here. Equal values may be shown once. Out of some 330,000 compounds screened, about 7,300 (2.2%) were called active. The sample holds actives, similar compounds and a random draw of the others, so the mix is not that of the screen.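 Rule for the calls: active = inhibition of at least 40%; inactive = the rest.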
Experiment: growth inhibitors of tim10-1 mutant yeast, primary screen, luminescence, uHTS (AID 463190);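 note: mutant grown at 25 °C; 0% = DMSO wells with yeast and 100% = wells holding no yeast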
Conditions: S. cerevisiae tim10-1 ts strain growth, BacTiter-Glo, 24 h; at 20 µM; active compounds read high

inhibition, active:
O=C(/C=C/c1ccc(Cl)c([N+](=O)[O-])c1)c1ccc(O)cc1 41.3%
O=[N+]([O-])c1ccc(N/N=C/c2ccccc2)cc1 40.7%
CC(C)NC(=O)/C(C#N)=C\c1ccc(N(C)C)c(Br)c1 53.6%
Cc1ccccc1CC1(CO)CCCN(C(=O)c2cc(-c3ccccc3)no2)C1 (stereo not given) 42.6%
CCOC(=O)N1CCN(C(=O)c2cc3c(-c4ccc(Cl)cc4)nn(C)c3s2)CC1 40.4%
CC(C)c1cc(C(N)=O)c(NC(=O)c2cccc(COc3ccc(Br)cc3)c2)s1 40.9%
O=C(NCCN1C(=O)S/C(=C\c2cccnc2)C1=O)c1cccc(OC(F)F)c1 40.4%
O=C(CCc1ccccc1)Nc1ncc([N+](=O)[O-])s1 45.9%
CCc1ccc(C(=O)NC(=S)Nc2ccccc2N2CCOCC2)cc1 40.2%
Cc1cccc(N=Nc2c(O)[nH]c3ccc(F)cc23)c1 43.6%
Clc1ccccc1CSc1nnc(-c2ccco2)c(-c2ccco2)n1 41.7%
CCOc1ccc2nc(N3CCCN(C(=O)Nc4ccccc4C)CC3)c(C#N)cc2c1 42.1%
CCn1nc(C)c(NC(=O)/C=C/c2ccc(OC)c(COc3ccc(Br)cc3)c2)c1C 52.1%
CCn1c(/C=C/c2ccc([N+](=O)[O-])o2)nc2ccccc2c1=O 69.9%
Cc1sc2ncnc(SCC(=O)Nc3ccc(CN4CCCC4)cc3)c2c1C 46.3%
COc1ccccc1C(=O)NC(=S)Nc1ccccc1N1CCCCC1 41.9%
CCOC(=O)c1c(-c2ccccc2)oc2ccc(OCC(=O)NN)cc12 45.4%
CC(NC(=S)Nc1ccccc1)C1COc2ccccc2O1 (stereo not given) 44.1%
CCc1nc2ccc(C(=O)N3CCN(c4cccc(Cl)c4)CC3)cc2nc1CC 52.2%
C/C(=N/NC(=O)c1cc(Cl)ccc1O)C12CC3CC(CC(C3)C1)C2 50.7%
C=CS(=O)c1sc(Cl)c(N2CCOCC2)c1[N+](=O)[O-] (stereo not given) 79.3%

inhibition, inactive:
O=[N+]([O-])c1ccc2nc(-c3ccccn3)[nH]c2c1 34.1%
COc1ccc(CCNC(=O)C2CCCN(S(=O)(=O)c3ccc(OC)cc3)C2)cc1 (stereo not given) 1.05%
COc1ccc(/C=C/C(=O)c2ccc(NS(=O)(=O)c3ccc(C)cc3)cc2)cc1O 31.4%
COc1ccc(C(=O)NC2(C(F)(F)F)NC(=O)N(CCCc3ccccc3)C2=O)c(OC)c1OC (stereo not given) 22.9%
CN(c1ccc(OCC(=O)O)cc1)S(=O)(=O)c1ccc2ccccc2c1 11.1%
CC(C)CC(=O)N/C(N)=N/c1nc2ccccc2s1 19.6%
COCCNC(=S)N/N=C/c1c(C)[nH]c2ccccc12 16.2%
Cc1ccc2[nH]c(C)c(CCNC(=O)NC3CCCCC3)c2c1 11.4%
COc1cc(C(=O)OCc2cc(=O)n3ccsc3n2)ccc1OC(C)C -4.26%
C=C(C)Cn1c(C)cc(C)c(S(=O)(=O)c2ccccc2C)c1=O 27.4%
Cc1ccc(S(=O)(=O)/N=C(/Nc2ccccn2)c2ccc(Cl)cc2)cc1 19.5%
C=CCn1c(SCc2c(C(=O)OC)sc(N)c2C(=O)OC)nnc1-c1ccc(Cl)cc1 15.3%
CN(C(=O)CSc1nnc(Nc2ccccc2)s1)C1CCS(=O)(=O)C1 (stereo not given) 8.97%
O=C(CSC(=S)N1CCOCC1)c1ccccc1 5.05%
CC(=O)N1CCCc2cc(S(=O)(=O)N3CCCC(C(=O)N4CCN(c5cccc(Cl)c5)CC4)C3)ccc21 (stereo not given) 10.1%
O=C(NC1CCCCCC1)c1cccnc1Sc1ccc(Cl)cc1 17.4%
Cc1ccccc1Nc1nc(-c2cccnc2)cs1 -3.25%
Cc1cc(/C=C2/SC(=O)N(CC(=O)N3CCCC3)C2=O)ccc1N1CCOCC1 3.32%
CC(NC(=O)CN(C)S(=O)(=O)c1ccc(F)cc1)C1CC2CCC1C2 (stereo not given) 25.6%
COC(=O)CSc1nnc(NC(=O)CCc2ccccc2)s1 17.2%
Cc1cc2c(=O)n(C)c(SCC(=O)c3cc4ccccc4o3)nc2s1 29.9%
Cc1cc(C)cc(NC(=O)NC2CCCCCCC2)c1 14.5%
COc1ccc2nc(C)cc(Nc3cccc(C(=O)O)c3)c2c1 -1.42%
Cc1ccc(/C=N/NC(=O)CN2CCN(Cc3ccccc3)CC2)s1 -3.89%
CN(Cc1c(F)cccc1Cl)S(=O)(=O)c1cccs1 -0.379%
Cc1cccc(NC(=O)c2nc(S(=O)(=O)Cc3ccccc3)ncc2Cl)c1 23.9%
CCS(=O)(=O)N1CCC(N2CCN(c3ccccc3)CC2)CC1 4.85%
C=CCn1c(COc2ccc(F)cc2)nnc1SCC(=O)Nc1cccc(S(N)(=O)=O)c1 -3.82%
Cc1nn(-c2ccccc2)c(Cl)c1/C=C/C(=O)c1ccc(O)cc1 0.354%
COc1ccc(C)cc1S(=O)(=O)NCCc1ccccc1 22.2%
ON=C1/C(=N\O)CC2(C/C1=N/O)OCCO2 -13.1%
COCCn1nnnc1CN1CCC(NC(=O)Nc2cccc(OC)c2)CC1 -0.459%
O=C(Cc1c(F)cccc1Cl)Nc1ncc([N+](=O)[O-])s1 32.8%
CN(C)CCNc1ccc(-c2n[nH]c(=O)c3ccccc23)cc1[N+](=O)[O-] 1.37%
CCOC(=O)c1cc(-c2ccccc2C)n(Cc2cc(C)no2)n1 9.65%
O=C1COc2ccc(C(=O)COC(=O)c3cccnc3Cl)cc2N1 -6.62%
C/C=C/c1ccc(OCCCCN2CCC(C)CC2)c(OC)c1 15.8%
CCOC(=O)C1CCN(C(=O)C2CCCN(S(=O)(=O)c3ccc(OC)c(Cl)c3)C2)CC1 (stereo not given) -9.18%
Cc1ccnc(NC(=O)Cn2ccc([N+](=O)[O-])n2)c1 14.6%
O=C(NC1CCCC1)C(=O)c1c[nH]c2ccccc12 -16.2%
CCCCCCOc1ccc(OC(=O)c2cccnc2)cc1 7.23%
COc1cccc(-c2nn(C)c3sc(C(=O)N4CCN(c5ccccc5)CC4)cc23)c1 24.7%
COc1ccccc1OCCNCC(O)COc1cccc2[nH]c3ccccc3c12 (stereo not given) 22.3%
O=C(O)Cc1csc(-c2cccc(Oc3ccccc3)c2)n1 7.9% and -6.65%
COc1ccc(N2CCN(C(=O)/C(C#N)=C/c3ccccc3)CC2)cc1 18.8%
CC(C)N(C(=O)Cn1cc(S(=O)(=O)CC(=O)N2CCOCC2)c2ccccc21)C(C)C -3.3%
CCC(=O)c1ccc(OCC(=O)N(CC)CC2COc3ccccc3O2)cc1 (stereo not given) 18.9%
CCOC(=O)NNc1cc(C(F)(F)F)ccn1 -3.69%
O=C(COC(=O)c1ccccc1Br)Nc1nnc(-c2ccccc2)o1 0.631%
O=[N+]([O-])c1cc(C(F)(F)F)ccc1NN=C1CCCC1 -6.28%
CCc1ccc2nc(N(CCCN(C)C)C(=O)c3ccc4c(c3)OCCO4)sc2c1 16%
CCN(CC(=O)NCc1ccco1)S(=O)(=O)c1ccc(F)cc1 -17.2%
N#C/C(=C\c1ccc(N2CCOCC2)o1)C(=O)N1CCOCC1 9.56%
Cc1cc(C(C)(C)C)n2nc(C)c(-c3ccccc3)c2n1 8.46%
c1ccc(-c2cc(-c3ccccc3)[nH]n2)cc1 7%
CCOC(=O)c1c(CN(C)C)n(-c2ccccc2)c2cc(Br)c(O)cc12 10.1%
CCC(C(=O)OCC(=O)Nc1c(Cl)cc(Cl)cc1Cl)c1ccccc1 (stereo not given) 39.5%
COc1ccc(-c2nnc(SCC(=O)NC3CCCCC3)o2)cc1OC 17%
COC(=O)c1ccc(CNC(=O)c2ccc(S(=O)(=O)N3CCCCCC3)cc2)cc1 14.2%
CC(C)Sc1nnc([C@H](Cc2ccccc2)NC(=O)OC(C)(C)C)o1 15.3%
S=c1ccc2ccccc2[nH]1 8.36%
O=C(CN(C(=O)c1csnn1)c1cccc(Cl)c1)NC1CCCC1 17.6%
Cc1cc(C)c(NC(=O)c2oc3ccccc3c2COc2ccccc2)c(C)c1 17%
Cc1ccc(NC(=O)Cc2nc(COC(=O)C(C)NS(=O)(=O)c3ccc(C)cc3)cs2)cc1 (stereo not given) 15.7%
CCOc1ccc(C(C)=O)cc1CSc1nnc(-c2ccncc2)n1CCOC 22.6%
CN(CC(=O)Nc1ccc(F)cc1)C(=O)c1ccc(-c2ccc(Cl)cc2)o1 21.8%
CCC(C)[C@@H](C(=O)N1CCNCC1)n1cc(CCCCN)nn1 (stereo not given in full) -13.3%
O=C(N/N=C/c1cccc(OCc2ccccc2)c1)c1ccc(Br)o1 27.9%
Cc1ccc(S(=O)(=O)N(CC(O)CN2CCCCC2)c2cccc([N+](=O)[O-])c2)cc1 (stereo not given) -38.7%
N/C(=N\OC(=O)CCCC(=O)O)c1ncc(C(F)(F)F)cc1Cl 1.66%
COc1ccc(CCNC(=O)c2cnc(Cl)c(Cl)c2)cc1 17.4%
COc1ccccc1C(=O)NCC(=O)NCCSc1ccc(Br)cc1 12.5%
CCN(CC)S(=O)(=O)c1cc(C(=O)Nc2cc(S(=O)(=O)N3CCOCC3)ccc2N2CCCC2)ccc1F 3.43%
COc1ccc(N(C)C(=O)C2CCN(S(=O)(=O)c3cccc4nsnc34)CC2)cc1 6.33%

From PubChem BioAssay AID463190 (Sanford-Burnham Center for Chemical Genomics, 2010)
